Inconclusive results are not listed. A structure can be active in one record and inactive in another. Activity calls are given as the source filed them. How the source made its calls: active means hit-call score of the fitted dose curve at least 0.9, where 1 is the maximum; inconclusive means response in the unintended direction; inactive means score below 0.9.

Read-out in this experiment: Cytochrome P450 2B6 (Homo sapiens) (UniProt P20813)
The experiment is described as follows: CLD_CYP2B6_6hr: CellzDirect (CLD) Gene Expression Assay for xenobiotic metabolism (CYP2B6) at 6 hours (AID 2283677).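 Further: actives raise CYP2B6 transcript above DMSO baseline so AC50 marks an inducer.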 How it is done:
CLD_6hr is a cell-based, multiplexed-readout assay that uses hepatocyte, a human liver primary cell, with measurements taken at 6 hours after chemical dosing in a 96-well plate.CLD_CYP2B6_6hr is one of 16 assay component(s) measured or calculated from the CLD_6hr assay. It is designed to make measurements of mRNA induction, a form of inducible reporter, as detected with chemiluminescence signals by Quantitative Nuclease Protection Assay (qNPA) technology.Data from the assay component CLD_CYP2B6_6hr was analyzed at the endpoint, CLD_CYP2B6_6hr, in the positive analysis fitting direction relative to DMSO as the negative control and baseline of activity. Using a type of inducible reporter, gain-of-signal activity can be used to understand changes in the reporter gene as they relate to the gene CYP2B6. Furthermore, this assay endpoint can be referred to as a primary readout. To generalize the intended target to other relatable targets, this assay endpoint is annotated to the cyp intended target family, where subfamily is xenobiotic metabolism.
Human hepatocyte cultures were treated daily for two consecutive days with fresh dosing solutions containing appropriate concentrations of the 320 ToxCast chemicals (chemical identities were blinded to CellzDirect and other ToxCast collaborators), vehicle control (0.2% DMSO), and positive control inducers as summarized in Table 1. Due to the large number of treatment groups and chemicals examined, the ToxCast chemicals were divided into two groups (spanning two independent cultures of hepatocytes from separate donor preparations (Hu778: ToxCast plates 1 and 2; Hu776: ToxCast plates 3 and 4). Each preparation of human hepatocyte cultures was treated with respective vehicle control, medium only control, set of six positive controls/reference chemicals for the five hepatic receptor pathways, and a subset of eight of the ToxCast chemicals (indoxacarb, pyrithiobac-sodium, norflurazon, cyhalofop-butyl, methomyl, thiram, acetochlor, and propiconazole). These replicate data, coupled with internal replicates designed within the blinded ToxCast chemical library, provided additional data to evaluate interindividual differences between hepatocyte preparations and their potential impact on chemical profiles.Cell morphology and integrity were evaluated using phase-contrast microscopy as an indicator of hepatocyte cell health (Tyson & Green, 1987). Cultures for each treatment group (i.e., media, vehicle [0.2% DMSO], positive control inducers [multiple concentrations], and the ToxCast chemicals [multiple concentrations]) were observed and cell morphology was assessed relative to vehicle control cultures at each harvest time point (0, 6, 24, or 48 h). […] Images were evaluated at the conclusion of the study to assess changes in cell integrity and account for the effects of chemical exposure on uncharacteristic changes in concentration-dependent gene expression profiles. The results from these determinations of apparent cytotoxicity were annotated (yes/no) alongside the corresponding qNPA data for reference.At the conclusion of each treatment period, hepatocyte cultures (96-well) were washed with 1 volume of HBSS, lysed by addition of 25 ul ArrayPlate lysis buffer (HTG, Tucson, AZ), and 70 ul/well of Denaturation Oil, denatured by incubation at 95C for 10 min, and frozen at approximately -70C until analysis by nuclease protection assay (qNPA) (Roberts et al., 2007). For qNPA analysis, cell lysates were thawed at 50C for approximately 30 min, qNPA probes were added, and samples were incubated at 95C for 10 min to begin the detection process by denaturing the target RNA, dissociating the duplexes and secondary structure hybridization. At the conclusion of the hybridization period, S1 nuclease reagent was added to each sample to digest all nonprotected nucleotides at 50C for 60-90 min. […]
Consider `CN(C)C(=O)Nc1ccc(Cl)c(Cl)c1`, for which the AC50 (usually the midpoint of the concentration-response curve, whichever way the signal moves) was 4.6 µM (active).

On to `CCOC(=O)C(C)Oc1ccc(Oc2cnc3cc(Cl)ccc3n2)cc1` (configuration not stated), for which the molecule was called inactive.

For the molecule `CCC(C)OC(=O)N1CCCCC1CCO` (configuration not stated), the call was inactive.

Consider `CC(C)(c1ccc(O)cc1)c1ccc(O)cc1`, for which the AC50 was 14.2 µM (active).

For the molecule `CCCCOC(=O)[C@@H](C)Oc1ccc(Oc2ccc(C(F)(F)F)cn2)cc1`, the molecule was classed as inactive.

Regarding `CCCN(CCC)C(=O)SCC`, the result was inactive and the half-maximal activity concentration (AC50) was 0.165 µM (active).

Regarding `Oc1ccc(C(c2ccc(O)cc2)C(Cl)(Cl)Cl)cc1`, the result was inactive.

For the molecule `CCSC(=O)N(CC(C)C)CC(C)C`, the AC50 is 3.55 µM (active).

With `CCN(CC)C(=O)c1cccc(C)c1`, the AC50 is 2.38 µM (active).

Turning to `COC(=O)c1ccccc1C(=O)O`, the molecule was classed as inactive.

For `COC(=O)c1ccc(I)cc1S(=O)(=O)NC(=O)Nc1nc(C)nc(OC)n1`, the half-maximal activity concentration (AC50) was 0.397 µM (active).

For the molecule `CSC(=O)c1cccc2nnsc12`, the call was inactive.

For `c1ccc(Nc2ccccc2)cc1`, the AC50 is 9.66 µM (active).

Regarding `CCCCCOC(=O)COc1cc(N2C(=O)C3=C(CCCC3)C2=O)c(F)cc1Cl`, the AC50 is 20 µM (active).

As for `CCOC(=O)NCCOc1ccc(Oc2ccccc2)cc1`, the AC50 was 3.97 µM (active).

Take `COC(=O)CSc1cc(N=c2sc(=O)n3n2CCCC3)c(F)cc1Cl`: the AC50 was 1.82 µM (active).

As to `CCCCC(CC)CN1C(=O)C2C3C=CC(C3)C2C1=O` (configuration not stated), the AC50 is 4.33 µM (active).

With `CCCCCCC(C)OC(=O)COc1nc(F)c(Cl)c(N)c1Cl` (configuration not stated), the molecule was classed as inactive.

As for `CCCCOC(=O)C(C)Oc1ccc(Oc2ccc(C(F)(F)F)cn2)cc1` (configuration not stated), the call was inactive.

With `COc1nc(C)nc(NC(=O)NS(=O)(=O)c2ccccc2OCCCl)n1`, the molecule was called inactive.

For the molecule `CCCN(CCC)c1c([N+](=O)[O-])cc(C(F)(F)F)c(N)c1[N+](=O)[O-]`, the AC50 was 0.752 µM (active).

On to `CCOC(=O)C(C)Oc1ccc(Oc2nc3ccc(Cl)cc3o2)cc1` (configuration not stated), for which the call was inactive.

Consider `C#CCOC(=O)[C@@H](C)Oc1ccc(Oc2ncc(Cl)cc2F)cc1`, for which the AC50 is 0.000426 µM (active).

For the molecule `S=C(S)NCCNC(=S)S.[Mn+2].[S-]C([S-])=NCCN=C([S-])[S-].[Zn+2]`, the concentration at half-maximal activity (AC50) is 2.55 µM (active).

For `COC(=O)c1ccc(CNS(C)(=O)=O)cc1S(=O)(=O)NC(=O)Nc1nc(OC)cc(OC)n1`, the molecule was called inactive.

Turning to `CCN(Cc1c(F)cccc1Cl)c1c([N+](=O)[O-])cc(C(F)(F)F)cc1[N+](=O)[O-]`, the AC50 was 0.419 µM (active).

For the molecule `COC(=O)c1ccccc1S(=O)(=O)NC(=O)Nc1nc(OC(F)F)cc(OC(F)F)n1`, the outcome was inactive.

As to `CC1(C)C(C=C(Cl)Cl)C1C(=O)OCc1cccc(Oc2ccccc2)c1` (configuration not stated), the concentration at half-maximal activity (AC50) was 0.083 µM (active).

With `COC(=O)c1cccc(C)c1S(=O)(=O)NC(=O)Nc1nc(OCC(F)(F)F)nc(N(C)C)n1`, the AC50 was 8.96 µM (active).

For the molecule `CCCCOCCOCCOCc1cc2c(cc1CCC)OCO2`, the AC50 was 1.27 µM (active).

Take `CCOC(=O)COc1cc(-n2ncc(C(F)(F)F)c(C)c2=O)c(F)cc1Cl`: the AC50 was 2.49 µM (active).

Regarding `CCCCC(CC)COC(=O)c1ccccc1C(=O)O` (configuration not stated), the concentration at half-maximal activity (AC50) was 4.36 µM (active).

As for `COC(=O)c1c(Cl)nn(C)c1S(=O)(=O)NC(=O)Nc1nc(OC)cc(OC)n1`, the molecule was classed as inactive.

For the molecule `C=CCOC(Cn1ccnc1)c1ccc(Cl)cc1Cl` (configuration not stated), the AC50 was 0.0186 µM (active).

Turning to `c1ccc2[nH]c(-c3cscn3)nc2c1`, the half-maximal activity concentration (AC50) was 10.2 µM (active).

As for `CC(C)(C)[C@@H](O)[C@@H](Cc1ccc(Cl)cc1)n1cncn1`, the AC50 was 1.73 µM (active).

(Values after PubChem BioAssay (EPA / NIEHS).)
